This note sets out measurements from PubChem BioAssay (NCI).

SMILES strings stand for the structures. This is part of a sample that, as a whole, favours compounds with a hit. Of some 83,000 tested, about 20% had one in any assay.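 In brief: 96-well plates, 48 h treatment, single concentration, percent growth endpoint.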 Unmarked numbers belong to inactive results. Activity calls are given as the source filed them. Rule for the calls: active = growth percent below 10; inactive = the rest.

Test systems include HCT-15 colon; HT29 colon; SNB-75 CNS; SNB-19 CNS; U251 CNS; PC-3 prostate; SK-MEL-5 melanoma; UACC-62 melanoma; LOX IMVI melanoma; SK-MEL-28 melanoma.
Common to all, as to test: NCI-60 one-dose screen, 48 h (100 = growth as untreated, 0 = no growth, -100 = all killed)
What all share (settings): 10 µM

As for `CCOc1ccccc1/C=N\N=C\c1ccccc1O`, the growth in the assay on HCT-15 colon was 100%; in the assay with HT29 colon, 101%; in the assay with SNB-75 CNS it was 97.6%; with SNB-19 CNS it was 97.8%; in the assay with U251 CNS, 104%; in the assay with PC-3 prostate, 95.8%. Also, the growth in the assay with SK-MEL-5 melanoma was 95.5%; with UACC-62 melanoma it was 93%; with LOX IMVI melanoma it was 90.3%; with SK-MEL-28 melanoma, 112%.
In the case of `COc1ccc2nc3cc(Cl)ccc3c(N)c2c1`, the growth with HCT-15 colon is -65% (active); in the assay with HT29 colon, -67.3% (active); in the assay on SNB-75 CNS it was -99.3% (active); with SNB-19 CNS it was 4.71% (active); with U251 CNS, -74.3% (active); in the assay on PC-3 prostate it was -73% (active). Further, the growth was -95.6% (active) in the assay with SK-MEL-5 melanoma, -96.4% (active) in the assay on UACC-62 melanoma, -94.7% (active) with LOX IMVI melanoma and -98.4% (active) with SK-MEL-28 melanoma.
With `COc1cc2cc(Oc3ccc(NC(=O)c4ccccc4)cc3)c(C)nc2cc1OC`, the growth is 94.3% in the assay with HCT-15 colon; 104% in the assay with HT29 colon; 54.1% with SNB-75 CNS; 98.6% in the assay with SNB-19 CNS; 59.3% with U251 CNS; 75.4% in the assay with PC-3 prostate. Moreover, the growth in the assay with SK-MEL-5 melanoma is 80.2%; with UACC-62 melanoma, 95.9%; in the assay on LOX IMVI melanoma, 86.5%; with SK-MEL-28 melanoma, 92.9%.
As to `O=C(CNc1nnc(-c2cccnc2SCc2ccccc2)s1)Nc1nc(Cl)cc(Cl)n1`, the growth in the assay on HCT-15 colon is 108%; in the assay with HT29 colon, 123%; with SNB-75 CNS, 74.1%; with SNB-19 CNS it was 103%; with U251 CNS, 119%; with PC-3 prostate it was 112%. Further, the values for the growth in the assay with SK-MEL-5 melanoma, with UACC-62 melanoma and in the assay with SK-MEL-28 melanoma were 113%, 108% and 110%, respectively.
`Cc1cc(Br)nnc1Br`: the growth in the assay on HCT-15 colon was 102%; with HT29 colon it was 113%; in the assay with SNB-75 CNS, 75.4%; with SNB-19 CNS it was 110%; in the assay with U251 CNS, 112%; with PC-3 prostate, 110%. Moreover, the growth in the assay on SK-MEL-5 melanoma was 94.7%; in the assay with UACC-62 melanoma, 111%; with LOX IMVI melanoma, 108%; with SK-MEL-28 melanoma, 114%.
For the compound `C[N+]1(CCCCC[N+]2(C)CCCC2)CCCC1`, the growth in the assay with HCT-15 colon was 103%; with HT29 colon, 102%; with SNB-75 CNS it was 110%; with SNB-19 CNS, 96.8%; with U251 CNS, 108%; in the assay with PC-3 prostate, 86.3%. For the same compound, the growth in the assay on SK-MEL-5 melanoma is 103%; with UACC-62 melanoma it was 102%; with LOX IMVI melanoma, 105%; in the assay on SK-MEL-28 melanoma, 105%.
`COc1cc(/C=C/c2cc(/C=C/c3ccc(O)c(OC)c3)[nH]c(=O)n2)ccc1O`: the growth in the assay on HCT-15 colon is 81.8%; with HT29 colon it was -6.41% (active); in the assay with SNB-75 CNS, 44.3%; with SNB-19 CNS, 82.6%; in the assay with U251 CNS, 55.6%; in the assay on PC-3 prostate, 61%. Also, the growth with SK-MEL-5 melanoma is 70.7%; with UACC-62 melanoma, 63.3%; in the assay on LOX IMVI melanoma, 49%; in the assay on SK-MEL-28 melanoma, 50.9%.
Take `CCN(CC)CCOc1ccc2c(c1O)C(=O)c1ccccc1C2=O`: the growth in the assay on HCT-15 colon is 74.4%; with HT29 colon it was 68.1%; with SNB-75 CNS, 79.1%; in the assay with SNB-19 CNS, 82.6%; in the assay on U251 CNS, 77.3%; in the assay with PC-3 prostate it was 85.3%. The growth was 81.2% with SK-MEL-5 melanoma, 90.5% in the assay on UACC-62 melanoma, 76.6% in the assay with LOX IMVI melanoma and 102% in the assay on SK-MEL-28 melanoma.
As for `CCCCCCCCCCCC[n+]1c(C)cc(N)c2ccccc21`, the growth in the assay on HCT-15 colon was 34.7%; in the assay on HT29 colon, -8.54% (active); with SNB-75 CNS it was 3.98% (active); with SNB-19 CNS, 9.29% (active); in the assay on U251 CNS, 8.56% (active); with PC-3 prostate, -6.19% (active). The figures for the growth in the assay with SK-MEL-5 melanoma, with UACC-62 melanoma and with SK-MEL-28 melanoma were -96.7% (active), -27.8% (active) and 29.5%, respectively.
Regarding `O=[N+]([O-])c1cccc(/C=N/NC(=S)NC23CC4CC(CC(C4)C2)C3)c1`, the growth was 96% with HCT-15 colon; 88.7% in the assay on HT29 colon; 17.9% in the assay on SNB-75 CNS; 80.6% in the assay with SNB-19 CNS; 68.1% in the assay with U251 CNS; 75.9% with PC-3 prostate. The growth in the assay with SK-MEL-5 melanoma was 85.7%; in the assay on UACC-62 melanoma, 84.3%; in the assay with LOX IMVI melanoma, 76.4%; with SK-MEL-28 melanoma it was 85.4%.
Turning to `C/C(=N\O)c1ccc(NC(=O)CSc2nnc(-c3ccccc3)n2-c2ccccc2)cc1`, the growth in the assay with HCT-15 colon was 97.5%; with HT29 colon, 84%; in the assay with SNB-75 CNS it was 45.8%; in the assay with SNB-19 CNS it was 97.2%; in the assay on U251 CNS, 59.2%; with PC-3 prostate it was 73.7%. The growth in the assay with SK-MEL-5 melanoma was 48.6%; in the assay with UACC-62 melanoma, 81.9%; in the assay on LOX IMVI melanoma, 63.6%; with SK-MEL-28 melanoma it was 97.7%.
In the case of `O=C(COc1cccc(/C=C2\CSc3ccccc3C2=O)c1)c1ccc(Cl)cc1`, the growth in the assay on HCT-15 colon was -49.7% (active); in the assay with HT29 colon, -86.3% (active); in the assay on SNB-75 CNS, 94.6%; with SNB-19 CNS, 60.8%; with U251 CNS it was -97.9% (active); in the assay on PC-3 prostate, -39.6% (active). Besides, the growth was -94.4% (active) with SK-MEL-5 melanoma, -73.9% (active) in the assay with UACC-62 melanoma, -100% (active) with LOX IMVI melanoma and -81.7% (active) with SK-MEL-28 melanoma.
`COc1cc(-c2nn(-c3cccc(NC(=O)CCNc4ccc(N5CCOCC5)cc4)c3)cc2-c2ccncc2)ccc1Cl`: the growth was 14.2% with HCT-15 colon; 11.8% in the assay with HT29 colon; 40.1% in the assay on SNB-75 CNS; 32.9% in the assay on SNB-19 CNS; 24% in the assay on U251 CNS; 8.06% (active) in the assay on PC-3 prostate. Moreover, the growth in the assay with SK-MEL-5 melanoma is -40.5% (active); with UACC-62 melanoma it was 13.9%; with SK-MEL-28 melanoma it was 31.6%.
Turning to `CC(C)Cc1ccc([C@H](C)C(=O)O)cc1`, the growth in the assay with HCT-15 colon was 97%; in the assay with HT29 colon it was 106%; in the assay on SNB-75 CNS, 79.4%; in the assay with SNB-19 CNS, 108%; in the assay with U251 CNS it was 101%; in the assay with PC-3 prostate it was 93.6%. Besides, the growth in the assay with SK-MEL-5 melanoma is 102%; in the assay on UACC-62 melanoma it was 103%; with SK-MEL-28 melanoma it was 109%.
